In PubChem BioAssay:

assay: small-molecule binders of probe aNOTCH3, primary screen, biochemical, small-molecule microarray, 635/667 nm fluorescence (AID 1120); conditions: higher = more signal;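 note: probe is a biotin-tagged antibody raised against NOTCH3 rather than NOTCH3 protein; score merges spot fluorescence near 667 nm with spot signal to noise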

Compound | composite z-score
COc1ccc(CCN2C(=O)[C@@]3(c4ccc([N+](=O)[O-])cc4)CC(=O)N(CC45CC6CC(CC(C6)C4)C5)[C@@H]3c3ccc(CO)cc32)cc1 | 0.323
C=CCN1C(=O)[C@@]2(Cc3ccccc3)N=C(c3ccc(OCCCO)cc3)O[C@H]2c2ccccc21 | 0.0635
CN1CCC(CCCO)=CC1C1CC1 (configuration not stated) | -0.0918
CC(C)N1CC=CC23O[C@@H]4/C=C\CCCOC(=O)C4[C@H]2C(=O)N(CCCCCO)[C@@H]3C1=O (some centres not stated) | -0.448
COCCOC(=O)N1C(=O)[C@@]2(c3cc(C#CCC(C(=O)OC)C(=O)OC)ccc31)[C@H](C(=O)N1CCN(c3ncccn3)CC1)[C@H]1C(=O)O[C@H](c3ccccc3)[C@H](c3ccccc3)N1[C@@H]2c1ccc(O)cc1 | -0.0343
CCC(=O)[C@]12O[C@@]3([C@@H]4C(=O)OCC[C@@H]41)N(Cc1ccccc1)C(C)=C(C(=O)OC)[C@@H](c1ccccc1)N3C2=O | -0.207
COC(=O)[C@@]1(Cc2ccc(OC)cc2)[C@H]2c3cc(C(=O)N(C)C)n(Cc4ccc(C)c(F)c4F)c3C[C@H]2CN1C(=O)c1ccccc1 | 0.0159
COc1cc(CO)cc(I)c1O[C@H]1C=C(C(=O)NCCO)C[C@@H](NCCc2c[nH]c3ccccc23)[C@@H]1O | 0.124
Cc1ccc(N2C(=O)c3ccccc3[C@](C)(C(=O)O)[C@@H]2c2ccc(CO)cc2)nc1 | -0.414
COC(=O)[C@@]1(Cc2ccccc2)[C@H]2c3cc(C(=O)N4CCCC4)n(CCN4CNCC4=O)c3C[C@H]2CN1C(=O)c1ccccc1 | 0.119
CO[C@@H]1COC(=O)[C@H](C)NC(=O)CC=C[C@@H](C)[C@H](OC)COC(=O)[C@H](C)NC(=O)CC=C[C@H]1C | -0.226
C=C(COC)/C(=C/C[C@@H](OC(C)=O)c1cccc(OCCO)c1)c1cc(C(=O)OC)ccc1OC | -0.0729
CCOC(=O)C[C@H]1[C@H](OC(=O)c2ccccc2-c2ccccc2)[C@@H](NC(=O)c2ccc(-c3ccccc3)cc2)c2cc(OCCCO)ccc2N1C(=O)Cc1ccc(OC)cc1 | 0.0193
[N-]=[N+]=NCc1ccccc1C[C@]1(C(=O)N2CCCCC2)N=C(c2ccc(OCCCO)cc2)O[C@H]1c1ccccc1CN=[N+]=[N-] | 0.268
CO[C@H]1COC(=O)[C@@H](OCc2ccccc2)C=C[C@H](C)[C@@H](OC)COC(=O)[C@H](OCc2ccccc2)C=C[C@@H]1C | -0.0682
COCCOC(=O)N1C(=O)[C@@]2(c3cc(C#CCNC(N)=O)ccc31)[C@H](c1ccc(OCCO)cc1)N1[C@H](c3ccccc3)[C@H](c3ccccc3)OC(=O)[C@H]1[C@@H]2C(=O)Nc1nc2ccccc2s1 | -0.124
CCOC(=O)C1=CC[C@@H](c2ccc(-c3ccc(OCc4ccccc4)cc3)c(OC)c2)N(S(=O)(=O)c2ccc(C)cc2)[C@H]1c1ccccc1 | 0.349
Cc1ccc(S[C@]2(C(=O)O)CC(=O)N(Cc3ccccc3)[C@@H]2c2ccc(CO)cc2)cc1 | -0.0328
Cc1ccc(S[C@]2(C(=O)NC(C)C)CC(=O)N(Cc3cc(C(F)(F)F)cc(C(F)(F)F)c3)[C@@H]2c2ccc(CO)cc2I)cc1 | -0.313
CO[C@@H]1COC(=O)[C@H](COCc2ccccc2)NC(=O)CC=C[C@@H](C)[C@H](OC)COC(=O)[C@H](COCc2ccccc2)NC(=O)CC=C[C@H]1C | -0.0063
CCC1=C2CN(Cc3ccccc3Br)[C@@H]([C@@H](O)Cc3ccccc3)C2C=CCC1 (some centres not stated) | -0.0277
COCCOC(=O)N1C(=O)[C@@]2(c3cc(C#CCC(C(=O)OC)C(=O)OC)ccc31)[C@H](c1ccccc1OCCO)N1[C@H](c3ccccc3)[C@H](c3ccccc3)OC(=O)[C@H]1[C@@H]2C(=O)N1CCCCCCC1 | 1.23
CO[C@@H]1COC(=O)[C@@H]2CCCN2C(=O)CC=C[C@@H](C)[C@H](OC)COC(=O)[C@@H]2CCCN2C(=O)CC=C[C@H]1C | -0.0699
C=C(COC)/C(=C/C[C@H](OC(C)=O)c1ccc(OCCO)cc1)c1cnc2ccccc2c1 | 0.196
CC(=O)Nc1ccc([C@H]2[C@H](C)CC[C@H]3C(=O)N4[C@@H](CC[C@@H](C)[C@@H]4c4ccc(NC(C)=O)cc4)C(=O)N32)cc1 | -0.0699
CN(C)CCCC[C@@H]1NC(=O)[C@@H]2C[C@H](C(=O)O)[C@H](c3ccc(O)cc3)N2C1=O | 0.237
C[C@@H]1CC[C@H]2C(=O)N3[C@@H](CC[C@@H](C)[C@@H]3c3cccc(N4CCOCC4)c3)C(=O)N2[C@H]1c1cccc(Br)c1 | -0.0259
